Test results taken from PubChem BioAssay (NCI).
This is part of a sample that, as a whole, favours compounds with a hit. Of some 79,000 tested, about 15% had one in any assay. A number with no mark means an inactive call. No stated cut-off is given here; in the data, active means growth inhibition above about 70%; inactive means the rest.

Experiment: NCI Yeast Anticancer Drug Screen. Data for the mlh1 rad18 strain (AID 175)
Details: S. cerevisiae mlh1 rad18 strain growth inhibition; at 50.0 µM; stronger effect = higher value
In short: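 Genetically defined yeast (DNA repair-deficient) exposed to compounds; growth inhibition determined relative to vehicle.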

Q: For `Cc1ccc(S(=O)(=O)N/N=C2\CCC3CC2C3(C)C)cc1` (stereo not given), which growth inhibition is on record?
A: Its growth inhibition is 5.95%.

Q: For `CC1=C(CC2C(=O)N(c3ccccc3)S(=O)(=O)NC2C)C(=O)N(c2ccccc2)S(=O)(=O)N1C` (stereo not given), which growth inhibition is on record?
A: The growth inhibition was 8.5%.

Q: For `O=C(Nc1nncs1)c1ccncc1`, which growth inhibition is on record?
A: Its growth inhibition is -46.1%.

Q: For `Cc1c(Cl)cccc1NC(=O)C1CC(Br)C(Br)CC1C(=O)O` (stereo not given), which growth inhibition is on record?
A: Its growth inhibition is 31.3%.

Q: Which growth inhibition does the source give for `CCN(CC)CCCNc1cc(OC)c(Cl)c2cccnc12` here?
A: Its growth inhibition is 28.7%.

Q: For `Cc1ccc(C(=O)NO)cc1`, which growth inhibition is on record?
A: Its growth inhibition is 17.5%.

Q: With `NC(N)=NS(=O)(=O)c1ccc(NC(=O)c2cccc3c(N)c4ccccc4nc23)cc1` as the molecule, how does the growth inhibition read?
A: Its growth inhibition is -10.2%.

Q: Which growth inhibition does the source give for `CCCCCCCSCC1OC(n2cnc3c(N)ncnc32)C(O)C1O` (stereo not given) here?
A: The growth inhibition was 9.3%.

Q: Which growth inhibition does the source give for `C=CC1CC1(Cl)Cl` (stereo not given) here?
A: Its growth inhibition is 11.7%.

Q: With `CC1=C/C(=C(/c2cccc(S(=O)(=O)O)c2)c2cc(C)c(O)c(C(=O)O)c2)C=C(C(=O)O)C1=O` as the molecule, how does the growth inhibition read?
A: Its growth inhibition is 9.05%.

Q: With `Cc1nn(-c2ccccc2)c2c1N=C(C(=O)O)CC(c1ccccc1)=N2` as the molecule, how does the growth inhibition read?
A: Its growth inhibition is 13.8%.

Q: With `O=C1C[CH]([Ge](=[O])[O][Ge](=[O])[CH]2CC(=O)NC(=O)N2)NC(=O)N1` (stereo not given) as the molecule, how does the growth inhibition read?
A: Its growth inhibition is 22.1%.

Q: With `O=c1cccccc1Cl` as the molecule, how does the growth inhibition read?
A: The growth inhibition was 11.6%.

Q: With `COc1cccc(NC(=S)/C(=C(/[O-])c2ccc([N+](=O)[O-])cc2)[n+]2cccc3ccccc32)c1` as the molecule, how does the growth inhibition read?
A: Its growth inhibition is 10.5%.

Q: Which growth inhibition does the source give for `CC1(C)N=C(/C(Cl)=[N+](/[O-])C(=O)c2ccc(F)cc2)C(C)(C)N1O` here?
A: Its growth inhibition is -25.9%.

Q: With `CC1(C)CC([N+](C)(C)CCCCCC[N+](C)(C)C2CC(C)(C)N(O)C(C)(C)C2)CC(C)(C)N1O` as the molecule, how does the growth inhibition read?
A: Its growth inhibition is 12.5%.

Q: With `CCOC(=O)CC(=O)Nc1cc(C)cc(C)n1` as the molecule, how does the growth inhibition read?
A: The growth inhibition was 5.7%.

Q: Which growth inhibition does the source give for `COC(=O)NC(Cc1ccccc1)NC(=O)OC(C)(C)C` (stereo not given) here?
A: Its growth inhibition is -12.9%.

Q: Which growth inhibition does the source give for `CCCNc1cc2c(cc1Br)-c1ccccc1C2=O` here?
A: The growth inhibition was -0.65%.

Q: Which growth inhibition does the source give for `Oc1ccccc1C=Nc1ccc(I)cc1.Oc1ccccc1C=Nc1ccc(I)cc1.[Co]` here?
A: Its growth inhibition is 36.8%.

Q: For `CC1=C(C)CC2C(=O)c3c(O)ccc(O)c3C(=O)C2C1` (stereo not given), which growth inhibition is on record?
A: The growth inhibition was 50.1%.

Q: With `COc1ccc(Cc2ccccc2)cc1` as the molecule, how does the growth inhibition read?
A: The growth inhibition was 6.65%.

Q: For `O=C(COc1ccc(Cl)cc1)Nc1nccs1`, which growth inhibition is on record?
A: Its growth inhibition is 21.4%.

Q: Which growth inhibition does the source give for `Cc1cc(Cl)c(Cl)cc1Cl` here?
A: Its growth inhibition is 2.3%.

Q: For `COC(=O)c1cc(OC)c(O)c(OC)c1`, which growth inhibition is on record?
A: Its growth inhibition is -19.9%.

Q: With `OCc1cc(Cl)cc(Cc2cc(Cl)cc(Cc3cc(Cl)cc(Cc4cc(Cl)cc(Cc5cc(Cl)cc(CO)c5O)c4O)c3O)c2O)c1O` as the molecule, how does the growth inhibition read?
A: Its growth inhibition is -27.9%.

Q: For `O=C(Cc1ccccc1)c1c[nH]c2c(O)ccc(O)c12`, which growth inhibition is on record?
A: The growth inhibition was -8.45%.

Q: Which growth inhibition does the source give for `CCCC(=O)OCC(C)(C)CC(C)C` here?
A: The growth inhibition was -24.4%.

Q: Which growth inhibition does the source give for `CC(=O)NC1C(O)C(NC(C)=O)C(OC(C)=O)C(OC(C)=O)C1OC(C)=O` (stereo not given) here?
A: The growth inhibition was 1.35%.

Q: With `O=C(NC1C2CC3CC(C2)CC1C3)c1cc(/C=C/c2ccccc2)[nH]c(=S)n1` (stereo not given) as the molecule, how does the growth inhibition read?
A: The growth inhibition was 14.3%.

Q: Which growth inhibition does the source give for `CCCCCCCCCCCCCCCCCC(=O)O` here?
A: Its growth inhibition is 6.05%.

Q: Which growth inhibition does the source give for `[O-][N+]1(CC[N+]2([O-])CCCCC2)CCCCC1` here?
A: The growth inhibition was 15.8%.

Q: With `C=CCS(=O)(=O)c1ccc(Cl)cc1` as the molecule, how does the growth inhibition read?
A: The growth inhibition was -22.2%.

Q: With `CC(C)C1OC2(CCCCC2)OCC1(C)C` (stereo not given) as the molecule, how does the growth inhibition read?
A: Its growth inhibition is 23.4%.

Q: For `CC(=O)Oc1ccc(NCNc2ccc(OC(C)=O)cc2)cc1`, which growth inhibition is on record?
A: The growth inhibition was -3.35%.

Q: Which growth inhibition does the source give for `CC1S(=O)(=O)OCCCOS1(=O)=O` here?
A: Its growth inhibition is -17.6%.

Q: Which growth inhibition does the source give for `Cc1cc(N(CCC#N)CCC#N)ccc1/C=C(\NC(=O)/C=C/c1ccccc1)C(=O)N=[N+]=[N-]` here?
A: Its growth inhibition is -7.2%.

Q: For `CC1CC(c2ccccc2)S(=O)(=O)O1` (stereo not given), which growth inhibition is on record?
A: Its growth inhibition is -9.95%.

Q: With `Cc1ccc(-c2cc(=O)c3cc(C)c(C)c(C(=O)O)c3o2)cc1` as the molecule, how does the growth inhibition read?
A: The growth inhibition was 10.8%.

Q: Which growth inhibition does the source give for `Cc1ccc(S(=O)(=O)NCNS(=O)(=O)c2ccc(C)cc2)cc1` here?
A: The growth inhibition was -35.6%.
